According to PubChem BioAssay AID449750 (Broad Institute, 2010):
The whole screen tested about 2,100 compounds, of which about 1,400 (67%) were called active. How the calls were made is not given here. The set was probably picked from earlier hits. This is one part of the list. Results with a measured potency or affinity are listed apart.

Assay: non-covalent RecA intein splicing inhibitors, dose response, biochemical, cell-free, fluorescence, secondary screen (AID 449750)
Settings: series mostly up to 38 µM

| SMILES | outcome |
| --- | --- |
| COCCn1c(N)c(C(=O)NCc2cccs2)c2nc3ccccc3nc21 | inactive |
| CC1=NN(Cc2ccccc2)C(=O)/C1=C\c1ccc(N(C)C)cc1 | inactive |
| Cc1ccccc1NC1=C/C(=N\S(=O)(=O)c2cccs2)c2ccccc2C1=O | inactive |
| Oc1ccc(N=Cc2ccc(-c3cccs3)s2)cc1 | inactive |
